Our source for the AC50 values is PubChem BioAssay AID540356 (Broad Institute, 2011).

SMILES strings stand for the structures. Hit rate of the full screen: of about 2,500 compounds, about 360 (14%) were called active.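 Rule for the calls: active = signal-lowering compounds whose fitted half-maximal concentration AC50 is no higher than ten times their top tested concentration; inconclusive = flat curve with 30 to 70% inhibition, or poor fit; inactive = flat within 30%, signal increase, or AC50 above limit.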 Not all results are given here.

By AC50 is commonly meant the concentration giving half of the maximal activity seen.

The experiment can be described thus: non-specific inhibitors of H2O2 luminol chemiluminescence – biochemical, luminescence, no ALR or DTT, cherry-pick, artefact control for ALR inhibitor project, dose response (AID 540356). The note with it: HRP/H2O2 luminol luminescence counterscreen; series mostly up to 10 µM. A general note: Counterscreens check selectivity or assay interference.
As for `CC(C)c1ccc(NC2CCCN(C(=O)CCCn3cncn3)C2)cc1` (stereo unspecified), the AC50 result was “inactive”.

As to `Fc1ccc(-c2ccnc(=S)[nH]2)cc1`, the AC50 is 2.78 µM (active).

Take `O=C(NN=C1CCC(=NNC(=O)c2cccnc2)CC1)c1cccnc1`: the AC50 is 8.24 µM (active).

Turning to `NNc1nc2ccc(F)cc2s1`, the AC50 entry is “inactive”.

For the compound `CCn1c(-c2ccc(N)cc2)nc2ccccc21`, the AC50 result is “inactive”.

Consider `O=[N+]([O-])c1ccc(CSC2=NCCN2)cc1`, for which the AC50 result is “inactive”.

Turning to `Cn1cccc1CC(=O)N/N=C/c1ccc([N+](=O)[O-])cc1`, the AC50 result was “inactive”.

Take `Cc1ccc2nc(C)cc(N/N=C/c3ccccc3O)c2c1`: the AC50 result is “inactive”.

As for `Cc1ccc(NC2CCCN(C(=O)c3cc4ncccn4n3)C2)cc1C` (stereo unspecified), the AC50 entry was “inactive”.

Regarding `Nc1cccc(CCc2ccncc2)c1`, the AC50 entry was “inactive”.

Consider `c1ccc(-c2nnc(CN3CCN(c4ccccc4)CC3)o2)cc1`, for which the AC50 entry was “inactive”.

`Cc1cc(Oc2ncccc2[N+](=O)[O-])c2cc(Cl)ccc2n1`: the AC50 result is “inactive”.

With `COc1cc(/C=N/NC(=O)c2nc3ccccn3c2C)cc(OC)c1O`, the AC50 entry was “inactive”.

`Cc1ccc(Nc2c(-c3ccccc3O)nc3ncccn23)cc1`: the AC50 entry was “inactive”.

As to `C/C(=N\NC(=O)c1ccc(N/N=C(\C)c2ccncc2)cc1)c1ccncc1`, the AC50 was 7.62 µM (active).

As for `CC12CCC(C(=O)N/N=C/c3ccc(O)cc3)(OC1=O)C2(C)C` (stereo unspecified), the AC50 was 8.23 µM (active).

For `Brc1ccc(CN2CCN(c3ccccc3)CC2)o1`, the AC50 result was “inactive”.

As to `CC(=O)Oc1ccc(-c2cccc(C(=O)N(C)c3ccc(O)cc3)c2)cc1`, the AC50 entry is “inactive”.

`COc1cc(/C=N/Nc2ccc([N+](=O)[O-])cn2)cc(OC)c1O`: the AC50 entry is “inactive”.

Turning to `COc1cc(/C=N/N2C(C)CCCC2C)cc(Br)c1O` (stereo unspecified), the AC50 result was “inactive”.

Consider `Cc1nnc2sc(SCc3cccc(Cl)c3)nn2c1=O`, for which the AC50 result is “inactive”.

Take `CN(C)c1ccc(NC(=O)CCn2c(=S)oc3ccccc32)cc1`: the AC50 entry is “inactive”.

Turning to `O=C(CN1CCN(c2ccc(O)cc2)CC1)Nc1ccc(S(=O)(=O)N2CCCC2)cc1`, the AC50 result is “inactive”.

Take `Nc1ccc(-c2nc3cc(N)ccc3o2)cc1`: the AC50 result is “inactive”.

Turning to `CC(=O)Nc1ccc(N2C(=O)CSC2c2ccccc2[N+](=O)[O-])cc1` (stereo unspecified), the AC50 result is “inactive”.

Regarding `O=C(CCn1cnc2ccccc21)N/N=C/c1ccc(O)cc1`, the AC50 is 9.88 µM (active).

As for `COc1cc(/C=N/n2c(C)n[nH]c2=S)ccc1OCc1ccccc1`, the AC50 result is “inactive”.

Regarding `CC(=O)NC(C)C(c1cccs1)N1CCN(c2ccccc2)CC1` (stereo unspecified), the AC50 result is “inactive”.

Regarding `Cc1ccsc1C=Nc1ccc(O)cc1`, the AC50 entry was “inactive”.

With `CSc1nc(O)c(Nc2cccc(Cl)c2)c(=O)[nH]1`, the AC50 result was “inactive”.

For the compound `COc1cc(OC)cc(-c2cn[nH]c2N)c1`, the AC50 result was “inactive”.

Take `COc1ccc(-n2c(-c3ccc(OC)c(OC)c3)n[nH]c2=S)cc1`: the AC50 result was “inactive”.

Regarding `O=C(C[n+]1ccccc1)N/N=C/c1ccc(O)cc1`, the AC50 is 6.56 µM (active).

As for `C/C(=N\NC(=O)c1csc2ccccc12)c1ccc(O)cc1`, the AC50 entry is “inactive”.

On to `CN(C)S(=O)(=O)c1ccc(-c2cn3ccccc3n2)cc1`, for which the AC50 result was “inactive”.

With `CC1C(=O)NN=C1C(=O)N/N=C\c1ccc(O)cc1O` (stereo unspecified), the AC50 was 8.82 µM (active).

Turning to `Cc1ccc(S(=O)(=O)Nc2c(C(=O)O)[nH]c3ccccc23)c(C)c1`, the AC50 result is “inactive”.

Regarding `c1ccc(CNc2ncnc3sc4c(c23)CCCC4)nc1`, the AC50 result is “inactive”.

On to `Cc1ccc(C(=O)Nc2cccc([N+](=O)[O-])c2)cc1S(=O)(=O)Nc1ccc(C(=O)O)cc1`, for which the AC50 result is “inactive”.

As for `O=C1N/C(=N\S(=O)(=O)Cc2ccccc2)S/C1=C/c1cc([N+](=O)[O-])ccc1O`, the AC50 result was “inactive”.

Turning to `CC(C)c1ccc(NC2CCCN(C(=O)C3=NN(C)C(=O)CC3)C2)cc1` (stereo unspecified), the AC50 entry is “inactive”.

As to `Cc1cc(N2CCN(c3ccccc3)CC2)n2ncnc2n1`, the AC50 entry was “inactive”.

As to `Cc1ccn2c(NC(C)(C)C)c(-c3cccs3)nc2c1`, the AC50 result was “inactive”.

Take `Nc1ccc(-c2nc3ccc([N+](=O)[O-])cc3[nH]2)cc1`: the AC50 entry is “inactive”.

For `CC1(C)Nc2ccccc2N(CC(=O)N2CCCCC2)C1=O`, the AC50 entry was “inactive”.

For `COc1cc(/C=N/NC(=O)c2cc(-c3ccc4c(c3)OCO4)n[nH]2)ccc1O`, the AC50 entry was “inactive”.

With `O=c1[nH]c(/C=C\c2ccccc2F)nc(O)c1[N+](=O)[O-]`, the AC50 result is “inactive”.

As for `N#CC1=C(N)Oc2n[nH]c(-c3cccs3)c2C1c1ccco1` (stereo unspecified), the AC50 entry is “inactive”.

Turning to `Oc1ccc(/C=N/n2c(COc3ccccc3)n[nH]c2=S)cc1O`, the AC50 result was “inactive”.

For `O=C(N/N=C\c1cccc(Cl)c1)c1ccc(Cn2cccn2)o1`, the AC50 result was “inactive”.

For `COc1ccc2nc(N3CCCC3)[nH]c2c1`, the AC50 entry was “inactive”.

`CC1CC/C(=N/Nc2ccccc2)C(=O)N1` (stereo unspecified): the AC50 entry is “inactive”.

Regarding `Cc1cc(C(=O)NNc2ccccc2F)no1`, the AC50 was 8.51 µM (active).

For `S=c1nc(-c2cccc(Cl)c2)[nH][nH]1`, the AC50 entry was “inactive”.

`S=c1[nH]nc(-c2cccc3ccccc23)n1-c1cccnc1`: the AC50 result was “inactive”.

For `COc1cccc(/C=N/NC(=O)CNC(=O)c2ccncc2)c1O`, the AC50 entry was “inactive”.

For the compound `CCN(CC)c1ccc(/C=N/NC(=O)CC(C)C)cc1`, the AC50 entry was “inactive”.

Consider `Cc1nc(SCc2cccnc2)[nH]c(=O)c1C`, for which the AC50 entry is “inactive”.

For `O=c1/c(=C/c2ccc(O)cc2)sc2n1CCCN=2`, the AC50 is 9.71 µM (active).

Regarding `O=C(CN1CCN(c2ccccc2)CC1)Nc1ccccc1Cl`, the AC50 result is “inactive”.

For the compound `O=C(Nc1nnc(-c2cccnc2)o1)c1cccc([N+](=O)[O-])c1`, the AC50 result is “inactive”.

Turning to `CCn1c(-c2cc(OC)c(OC)c(OC)c2)n[nH]c1=S`, the AC50 entry is “inactive”.

`CC(C)(C)c1ccc(-c2nc3cc(N)ccc3o2)cc1`: the AC50 entry is “inactive”.

With `COc1cc(/C=N/N2CCCCC2)cc([N+](=O)[O-])c1O`, the AC50 entry was “inactive”.

For `CCN(CCNS(=O)(=O)c1ccc2[nH]c(=O)sc2c1)c1ccccc1`, the AC50 entry is “inactive”.

As to `NNC(=O)c1cccc(COc2ccccc2Br)c1`, the AC50 entry was “inactive”.

In the case of `COc1ccccc1N1CCN(C2CCCN(C(=O)CCc3c(C)noc3C)C2)CC1` (stereo unspecified), the AC50 entry was “inactive”.

Take `Cc1[nH]c2ccccc2c1N=Nc1cccc(C(=O)O)c1`: the AC50 entry was “inactive”.

With `COc1ccc(C2CC(c3ccccc3)=NN2c2ccccc2)c(C(=O)O)c1OC` (stereo unspecified), the AC50 result is “inactive”.

In the case of `CNc1nnc(CSc2nc3ccccc3s2)s1`, the AC50 result is “inactive”.

Take `CC(C)c1ccc(NC2CCCN(C(=O)c3cscn3)C2)cc1` (stereo unspecified): the AC50 result is “inactive”.

With `COc1cc(-c2nc(=S)[nH][nH]2)cc(OC)c1OC`, the half-maximal activity concentration (AC50) was 3.9 µM (active).

Consider `O=C(Nc1nc(-c2ccccc2)ns1)c1cccs1`, for which the AC50 result is “inactive”.

On to `N#Cc1cnn(-c2ccccc2)c1NC(=O)CN1CCN(c2ccccc2)CC1`, for which the AC50 entry was “inactive”.

For `CCc1ccc(-c2csc3[n+]2CCN3C(C)=O)cc1`, the AC50 result is “inactive”.

In the case of `S=c1nc(-c2cc(Cl)cc(Cl)c2)[nH][nH]1`, the AC50 entry is “inactive”.
